The compounds below were run against T1, Serine/threonine-protein kinase Sgk3 (Homo sapiens) (UniProt Q96BR1). Conditions: at 1 µM.
T1 sequence (whole entry): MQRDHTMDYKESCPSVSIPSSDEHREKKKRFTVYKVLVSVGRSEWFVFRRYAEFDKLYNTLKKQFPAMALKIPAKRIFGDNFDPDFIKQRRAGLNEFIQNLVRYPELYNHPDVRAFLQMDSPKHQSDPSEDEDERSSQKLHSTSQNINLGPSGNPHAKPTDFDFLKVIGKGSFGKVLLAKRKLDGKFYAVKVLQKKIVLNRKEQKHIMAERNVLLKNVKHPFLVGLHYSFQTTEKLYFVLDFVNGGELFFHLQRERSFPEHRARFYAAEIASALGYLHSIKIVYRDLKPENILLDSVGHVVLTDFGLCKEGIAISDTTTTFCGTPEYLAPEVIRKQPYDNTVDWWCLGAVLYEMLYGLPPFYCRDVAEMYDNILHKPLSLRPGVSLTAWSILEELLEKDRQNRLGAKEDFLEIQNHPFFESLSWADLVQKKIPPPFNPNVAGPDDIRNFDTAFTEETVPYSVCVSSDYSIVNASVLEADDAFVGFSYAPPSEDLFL
For `Nc1nc(Nc2ccc(S(N)(=O)=O)cc2)nn1C(=O)c1c(F)cccc1F`, the residual activity was 106%.
Work on `CCN1/C(=C/C(C)=O)Sc2ccc(OC)cc21` yielded a residual activity of 100%.
`O=C1NC(=O)/C(=C/c2ccc3c(c2)OC(F)(F)O3)S1` was tested, and the residual activity was 109%.
With `c1ccc(-c2n[nH]c3c2oc2ccccc23)cc1` the residual activity was 94%.
For `O=C1NC(=O)c2cc(Nc3ccc(F)cc3)c(Nc3ccc(F)cc3)cc21`, the residual activity was 96%.
`O=C1Cc2c([nH]c3ccc(Br)cc23)-c2ccccc2N1` gave a residual activity of 91%.
`O=C1NC(=O)c2c1c1c3ccccc3[nH]c1c1[nH]c3cc(Br)ccc3c21` showed a residual activity of 96%.
`CN(C)c1ccc(/C=C2\C(=O)Nc3ccccc32)cc1` showed a residual activity of 106%.
Compound `COc1ccc(C(=O)Nc2sc3c(c2C(N)=O)CCCC3)cc1OC` has a residual activity of 74%.
Compound `Ic1cccc(CSc2nnc(-c3ccncc3)o2)c1` has a residual activity of 91%.
`Cc1ccc(S(=O)(=O)/C=C/C#N)cc1` was tested, and the residual activity was 103%.
Compound `CCN(CC)CCNC(=O)c1c(C)[nH]c(/C=C2\C(=O)Nc3ccc(Cl)cc32)c1C` has a residual activity of 115%.
`CC(C)[C@H](CO)Nc1nc(Nc2cc(N)cc(Cl)c2)c2ncn(C(C)C)c2n1` was tested, and the residual activity was 98%.
In the case of `COc1cccc(-c2cc(=O)c3ccccc3o2)c1N`, the residual activity was 104%.
`Cc1cncc2cccc(S(=O)(=O)N3CCCN(C(=O)CN)C[C@H]3C)c12` showed a residual activity of 93%.
For `CC#CC(=O)Nc1cc2c(Nc3ccc(F)c(Cl)c3)ncnc2cn1`, the residual activity was 102%.
Compound `c1ccc2c(-c3ccncc3)c[nH]c2c1` has a residual activity of 101%.
With `O=C1c2ccccc2-[n+]2ccc3c([nH]c4ccccc43)c21` the residual activity was 99%.
For `Cc1ccc(NC2=CC(=O)c3sc(C)nc3C2=O)cc1`, the residual activity was 96%.
`Nc1nc(Nc2ccc(S(N)(=O)=O)cc2)nn1C(=S)Nc1c(F)cccc1F` was tested, and the residual activity was 88%.
In the case of `O=C(Nc1nc2ccccc2n1CCN1CCOCC1)c1cccc([N+](=O)[O-])c1`, the residual activity was 108%.
For `Cc1nc2cc3nc(-c4cccs4)cnc3cc2n1C`, the residual activity was 94%.
Compound `CCC(=O)Nc1ccc2ncnc(Nc3cccc(Br)c3)c2c1` has a residual activity of 105%.
Work on `O=Nc1c(-c2c(O)[nH]c3ccccc23)[nH]c2ccccc12` yielded a residual activity of 89%.
`NC(=O)Nc1sc(-c2ccc(F)cc2)cc1C(N)=O` showed a residual activity of 93%.
`CC[n+]1c(/C=C/N(C)c2ccccc2)n(-c2ccccc2)c2ccc(-c3nc4ccccc4s3)cc21` was tested, and the residual activity was 99%.
In the case of `NCCNc1ncc(C(N)=O)c(Nc2cccc(C(F)(F)F)c2)n1`, the residual activity was 82%.
`Cn1sc(=O)n(Cc2ccccc2)c1=O` was tested, and the residual activity was 99%.
`COc1cc2ncnc(Nc3ccc(O)c(Br)c3)c2cc1OC` showed a residual activity of 99%.
For `Cn1cc(/C=C2\C(=O)Nc3ccc(S(N)(=O)=O)cc32)c2ccccc21`, the residual activity was 112%.
With `NC(=O)c1ccc2[nH]c(-c3ccc(Oc4ccc(Cl)cc4)cc3)nc2c1` the residual activity was 107%.
For `COc1cc2ncnc(Nc3ccc(NC(=O)c4ccccc4)cc3)c2cc1OC`, the residual activity was 96%.

Reference: ChEMBL document CHEMBL2218924, “A broad activity screen in support of a chemogenomic map for kinase signalling research and drug discovery” (Biochem J, 2013)
